The text below walks through data of PMC4336329 (PLoS ONE, 2015).

Molecules are shown by their SMILES. Among all 310,000 compounds or so, about 14,000 (4.5%) showed an effect of 50% or more. Effects have a minus sign here. Shown is part of a subset that was picked to be rich in strong results.
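Further: peak tail current of the secondary pulse compared with the same well before compound.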

For this assay, the target named is human ether-à-go-go-related gene (hERG) potassium channel (human, UniProt Q12809). The assay can be described thus: primary screen, population patch clamp on CHO cells stably expressing hERG; higher = less effect of the substance.
Chain of human ether-à-go-go-related gene (hERG) potassium channel (Q12809 whole entry, looked up): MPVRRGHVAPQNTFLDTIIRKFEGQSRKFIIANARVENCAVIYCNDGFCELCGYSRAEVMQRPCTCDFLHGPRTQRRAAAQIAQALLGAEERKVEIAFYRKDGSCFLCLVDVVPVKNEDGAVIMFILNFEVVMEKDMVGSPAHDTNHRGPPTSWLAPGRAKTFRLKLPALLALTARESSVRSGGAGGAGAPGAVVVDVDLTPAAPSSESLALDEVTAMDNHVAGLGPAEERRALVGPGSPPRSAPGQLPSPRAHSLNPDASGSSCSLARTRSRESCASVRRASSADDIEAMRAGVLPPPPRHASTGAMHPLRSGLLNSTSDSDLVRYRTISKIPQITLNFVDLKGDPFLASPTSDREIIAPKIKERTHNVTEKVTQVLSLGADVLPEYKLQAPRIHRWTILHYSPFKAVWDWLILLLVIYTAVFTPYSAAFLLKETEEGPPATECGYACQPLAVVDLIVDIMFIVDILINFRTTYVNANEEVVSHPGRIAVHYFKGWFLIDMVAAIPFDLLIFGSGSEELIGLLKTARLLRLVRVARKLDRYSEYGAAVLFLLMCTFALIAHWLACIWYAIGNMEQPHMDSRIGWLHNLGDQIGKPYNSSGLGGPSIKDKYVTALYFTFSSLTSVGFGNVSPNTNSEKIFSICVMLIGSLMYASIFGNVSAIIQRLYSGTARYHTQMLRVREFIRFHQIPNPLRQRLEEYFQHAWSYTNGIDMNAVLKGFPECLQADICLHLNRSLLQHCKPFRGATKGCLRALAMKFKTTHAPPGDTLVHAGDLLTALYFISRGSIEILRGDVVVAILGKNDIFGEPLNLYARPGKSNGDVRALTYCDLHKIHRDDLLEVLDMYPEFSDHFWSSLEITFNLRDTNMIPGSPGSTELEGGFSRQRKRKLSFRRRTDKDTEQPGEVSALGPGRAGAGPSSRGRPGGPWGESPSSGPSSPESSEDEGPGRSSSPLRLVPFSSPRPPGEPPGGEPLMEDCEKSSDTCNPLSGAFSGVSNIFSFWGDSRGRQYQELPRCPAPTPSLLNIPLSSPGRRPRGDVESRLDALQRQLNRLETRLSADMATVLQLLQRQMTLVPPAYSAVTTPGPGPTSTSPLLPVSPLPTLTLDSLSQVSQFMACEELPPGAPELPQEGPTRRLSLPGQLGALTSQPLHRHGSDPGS
As to `O=C(COc1ccc(Br)cc1)N1CCN(c2ccc([N+](=O)[O-])c(N3CCCCC3)c2)CC1`, the “hERG current change (%, negative = inhibition) at 10uM” value is on record as -14.1%.

`CCOc1ccc(C(=O)NCC(=O)NC(C)c2ccc(-n3ccnc3)cc2)cc1OCC` (stereo not drawn): the “hERG current change (%, negative = inhibition) at 10uM” value was -77.4%.

Take `O=C(NC1CC1)c1sccc1-n1cccc1`: the “hERG current change (%, negative = inhibition) at 10uM” value is given as 8.56%.

With `O=C(CN1CCCCCC1)N/N=C/c1ccc2ccccc2c1`, the “hERG current change (%, negative = inhibition) at 10uM” value is on record as -64.6%.

`N#Cc1ccc(OCC(=O)N2CCN(C(=O)c3ccco3)CC2)cc1`: the “hERG current change (%, negative = inhibition) at 10uM” value is given as -71%.

In the case of `Cn1c(/C=C/c2ccccc2[N+](=O)[O-])nc2ccccc2c1=O`, the “hERG current change (%, negative = inhibition) at 10uM” value amounted to 5%.

Take `Cc1cc(C)c(C)c(S(=O)(=O)N2CCC(C(=O)Nc3ccccc3N3CCOCC3)CC2)c1C`: the “hERG current change (%, negative = inhibition) at 10uM” value is on record as -8.54%.

Turning to `COc1ccc(OC)c(NC(=O)c2ccccc2NC(=O)c2ccco2)c1`, the “hERG current change (%, negative = inhibition) at 10uM” value is reported as -75.6%.

With `N=c1c2c(-c3ccccc3)c(-c3ccccc3)n(Cc3ccco3)c2ncn1Cc1ccccc1`, the “hERG current change (%, negative = inhibition) at 10uM” value is recorded as -69.3%.

As for `CC(=O)c1ccc(OCC(O)CN2CCN(c3ccc(F)cc3)CC2)cc1.Cl` (stereo not drawn), the “hERG current change (%, negative = inhibition) at 10uM” value is -67.4%.

With `COc1ccc(OC)c(-c2csc(N(Cc3ccco3)C(=O)c3ccco3)n2)c1`, the “hERG current change (%, negative = inhibition) at 10uM” value is 7.74%.

Turning to `CC(=O)Nc1ccccc1C(=O)C(=O)Nc1ccc(C)c(F)c1`, the “hERG current change (%, negative = inhibition) at 10uM” value turned out to be 24.3%.

For `O=C(CSc1ncn[nH]1)Nc1cccc2ccccc12`, the “hERG current change (%, negative = inhibition) at 10uM” value came out at 3.88%.

Turning to `Cc1cc(C)c(S(=O)(=O)N2CCCOC2CNC(=O)C(=O)NCc2cccs2)c(C)c1` (stereo not drawn), the “hERG current change (%, negative = inhibition) at 10uM” value was -8.31%.

As to `Cc1cccc(C(=O)NC2CCN(CC(=O)Nc3ccc4c(c3)OCO4)CC2)c1`, the “hERG current change (%, negative = inhibition) at 10uM” value is given as -57.7%.

For `COc1cc(/C=N/NC(=O)CCN2CCCCC2)ccc1O`, the “hERG current change (%, negative = inhibition) at 10uM” value is on record as -12%.

In the case of `CCOC(=O)C1=C(CSc2n[nH]c(N)n2)NC(=O)NC1C` (stereo not drawn), the “hERG current change (%, negative = inhibition) at 10uM” value came to 3.79%.

As to `COc1cc(NC(=O)c2ccc(N)nc2)cc(C(=O)Nc2cccc(C(F)(F)F)c2)c1`, the “hERG current change (%, negative = inhibition) at 10uM” value is recorded as -5.66%.

For `CCCC(C)NC(=O)/C=C/c1cccc([N+](=O)[O-])c1` (stereo not drawn), the “hERG current change (%, negative = inhibition) at 10uM” value was -7.16%.

`C/C(=N/NC(=O)CN1CCN(Cc2ccccc2Cl)CC1)c1ccncc1`: the “hERG current change (%, negative = inhibition) at 10uM” value is -65.4%.

Consider `CSc1ccc(Cl)c(C(=O)OCC(=O)NCC(C)C)c1`, for which the “hERG current change (%, negative = inhibition) at 10uM” value is recorded as -21%.

Turning to `CC(C)c1cccc(C(C)C)c1OCCCCN1CCCC1`, the “hERG current change (%, negative = inhibition) at 10uM” value is -22.7%.

Take `CN1CCN(C(=O)CSc2nc(-c3ccco3)cc(C(F)(F)F)n2)CC1`: the “hERG current change (%, negative = inhibition) at 10uM” value is 15.3%.

As to `CN1CCN(C(=O)/C(=C/c2cn(S(=O)(=O)N(C)C)c3ccccc23)NC(=O)c2ccccc2Cl)CC1`, the “hERG current change (%, negative = inhibition) at 10uM” value is reported as 20.2%.

Regarding `CCOc1ccccc1NC(=O)COC(=O)CSc1ccc(Cl)cc1`, the “hERG current change (%, negative = inhibition) at 10uM” value is listed as 21.2%.

As for `CC(C)(C)NC(=O)C(Cc1ccccc1)N1C(=O)c2ccccc2C1=O` (stereo not drawn), the “hERG current change (%, negative = inhibition) at 10uM” value is 6.68%.

On to `CC(C)(C)C(=O)O/N=C(\N)c1ccc([N+](=O)[O-])s1`, for which the “hERG current change (%, negative = inhibition) at 10uM” value is 20.7%.

Consider `Cc1cnc(NC(=O)CN(C)S(=O)(=O)c2ccc(Cl)cc2)s1`, for which the “hERG current change (%, negative = inhibition) at 10uM” value is listed as -1.68%.

`CCOC(=O)c1cc(-c2ccc(OC)cc2)nn1-c1ccc(C(=O)O)cc1`: the “hERG current change (%, negative = inhibition) at 10uM” value was 16.3%.

As for `COc1ccc(N(C(=O)Cn2nnc3ccccc32)C(C(=O)NCc2ccco2)c2cccnc2)cc1` (stereo not drawn), the “hERG current change (%, negative = inhibition) at 10uM” value is 9.77%.

With `CCn1c(SCC(=O)N2CCCCCC2)nc2ccccc2c1=O`, the “hERG current change (%, negative = inhibition) at 10uM” value is -10.4%.

As to `Cc1ccc2nc(SC(C(=O)Nc3ccc(F)cc3)c3ccccc3)[nH]c2c1` (stereo not drawn), the “hERG current change (%, negative = inhibition) at 10uM” value is -1.38%.

Consider `CCOc1ccc(C(N)=O)cc1OC`, for which the “hERG current change (%, negative = inhibition) at 10uM” value was found to be 6.13%.

In the case of `O=C(CSc1nnc(-c2ccccc2O)n1Cc1ccccc1)NNC(=O)c1ccccc1O`, the “hERG current change (%, negative = inhibition) at 10uM” value is listed as 0.52%.

`Cc1ccc(-c2cc(C(=O)N3CCN(c4ccccc4O)CC3)c3ccccc3n2)o1`: the “hERG current change (%, negative = inhibition) at 10uM” value was -70.9%.

For the compound `Clc1cccc(N2CCN(Cc3nc(-c4ccccc4)no3)CC2)c1`, the “hERG current change (%, negative = inhibition) at 10uM” value is on record as -12%.

On to `Cc1ccc(NC(=O)c2ccc(Cl)c(N3C(=O)C=CC3=O)c2)cc1`, for which the “hERG current change (%, negative = inhibition) at 10uM” value was found to be -0.826%.

In the case of `CC(=O)C[C@H]1c2ccccc2S(=O)(=O)N1c1ccccc1`, the “hERG current change (%, negative = inhibition) at 10uM” value amounted to 23%.

Turning to `Fc1ccc(C2NCCn3cccc32)cc1.O=C(O)/C=C/C(=O)O` (stereo not drawn), the “hERG current change (%, negative = inhibition) at 10uM” value is given as -3.11%.

On to `Cc1nc(C)c(C(=O)NNS(=O)(=O)c2ccccc2)s1`, for which the “hERG current change (%, negative = inhibition) at 10uM” value stood at 8.26%.

Consider `CCOC(=O)C1(Cc2cccc(F)c2)CCN(CC2CC2)CC1`, for which the “hERG current change (%, negative = inhibition) at 10uM” value is given as -33.4%.

For `C#CCOc1ccc(/C=C2/C(=O)ON=C2C)cc1Cl`, the “hERG current change (%, negative = inhibition) at 10uM” value is listed as 10.9%.

As for `Nc1ccccc1C(=O)NCCCN1CCOCC1`, the “hERG current change (%, negative = inhibition) at 10uM” value is 15.6%.

For the compound `COc1ccc(NN=Nc2ccc([N+](=O)[O-])cc2)cc1`, the “hERG current change (%, negative = inhibition) at 10uM” value is 19.1%.

For the compound `CCc1ccc2nc(N(CCCN(C)C)C(=O)c3ccc(S(=O)(=O)N4CCc5ccccc5C4)cc3)sc2c1.Cl`, the “hERG current change (%, negative = inhibition) at 10uM” value was found to be -7.91%.

As for `CCCCc1nnc(NC(=O)CSc2nc(O)c(-c3ccccc3)c(=O)[nH]2)s1`, the “hERG current change (%, negative = inhibition) at 10uM” value stood at 1.48%.

On to `COc1ccc(NC(=O)C2CCCN2S(=O)(=O)c2cccs2)c([N+](=O)[O-])c1` (stereo not drawn), for which the “hERG current change (%, negative = inhibition) at 10uM” value was -68.3%.

Consider `OC1COC(OCC2OC(OCc3ccccc3)C(O)C(O)C2O)C(O)C1O` (stereo not drawn), for which the “hERG current change (%, negative = inhibition) at 10uM” value was found to be -11.1%.

`O=C(CN1C(=O)C2CC=CCC2C1=O)Nc1cc(C(F)(F)F)ccc1N1CCCC1` (stereo not drawn): the “hERG current change (%, negative = inhibition) at 10uM” value is -24.6%.

For the compound `Cc1ccccc1NC(=O)C(C)N1C(=O)c2ccccc2C1=O` (stereo not drawn), the “hERG current change (%, negative = inhibition) at 10uM” value is on record as 14.7%.

For the compound `CN(Cc1ccccc1)S(=O)(=O)c1ccc(OCC(=O)NCc2cccnc2)cc1`, the “hERG current change (%, negative = inhibition) at 10uM” value came out at 0.509%.

In the case of `CCN(CC)CCSc1nc2ccccc2n1Cc1ccccc1.Cl`, the “hERG current change (%, negative = inhibition) at 10uM” value is listed as -74.1%.

In the case of `Cl.OC(Cc1ccccc1)(c1ccccc1)C1CN2CCC1CC2` (stereo not drawn), the “hERG current change (%, negative = inhibition) at 10uM” value is -49.7%.

With `Cn1c(SCc2ccc([N+](=O)[O-])cc2)nc2c(c1=O)SCC2`, the “hERG current change (%, negative = inhibition) at 10uM” value is listed as -67.5%.
